Measurements reported in PubChem BioAssay (NCI).
The panel holds about 83,000 compounds, 20% with a hit somewhere; the sample as a whole holds those more often.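 Treatment: one concentration, 48 hours, 96-well format. Scoring: percent growth, with anything below 10 considered active.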 The source made the active and inactive calls.

Key:
Test in all cases: NCI-60 one-dose screen, 48 h (100 = growth as untreated, 0 = no growth, -100 = all killed)
Settings in all cases: 10 µM unless noted
[1] = tested on: DU-145 prostate
[2] = tested on: K-562 leukemia
[3] = tested on: MALME-3M melanoma
[4] = tested on: MDA-MB-231 breast
[5] = tested on: RXF 393 renal
[6] = tested on: SF-268 CNS
[7] = tested on: SF-295 CNS
[8] = tested on: SF-539 CNS
[9] = tested on: UACC-257 melanoma
[10] = tested on: M14 melanoma
[11] = tested on: HCT-15 colon
[12] = tested on: HT29 colon
[13] = tested on: SNB-75 CNS
[14] = tested on: SNB-19 CNS
[15] = tested on: PC-3 prostate
[16] = tested on: SK-MEL-5 melanoma
[17] = tested on: UACC-62 melanoma
[18] = tested on: LOX IMVI melanoma
[19] = tested on: SK-MEL-28 melanoma
[20] = tested on: U251 CNS

Measured: growth

CC(=O)c1cc2c(N)c(C(=O)Nc3cncc4ccccc34)sc2nc1C
inactive: [1] 115% | [2] 81.7% | [3] 112% | [4] 86.2% | [5] 100% | [6] 105% | [7] 97.2% | [8] 98.3% | [9] 104% | [10] 94% | [11] 95.4% | [12] 107% | [13] 91.5% | [14] 98.5% | [15] 93.8% | [16] 98.5% | [17] 76.1% | [18] 98.9% | [19] 102%

N#Cc1c(Nc2ccccc2)nn2cc(-c3nc4ccccc4s3)c(N)nc12
inactive: [1] 66% | [2] 74.8% | [3] 40.4% | [4] 72.5% | [5] 87.8% | [6] 70% | [7] 99% | [8] 58% | [9] 83.7% | [10] 58.8% | [11] 71% | [12] 81.8% | [13] 55.9% | [14] 76.5% | [20] 84.2% | [15] 73.4% | [17] 66.8% | [18] 67.9% | [19] 68.7%

COc1ccc(OC)c(/C=C/[C@H]2O[C@@H](C)[C@H](O)[C@@H]2O)c1
inactive: [1] 121% | [2] 93% | [3] 96.7% | [4] 98.4% | [5] 117% | [6] 111% | [7] 102% | [8] 100% | [9] 104% | [10] 103% | [11] 103% | [12] 104% | [13] 90.2% | [14] 99.4% | [15] 106% | [16] 103% | [17] 100% | [18] 99.8% | [19] 102%

Cc1ccc(O)c(C(=O)O)c1
inactive: [1] 114% | [2] 98.2% | [3] 128% | [4] 114% | [5] 121% | [6] 104% | [7] 114% | [8] 116% | [9] 108% | [10] 116% | [12] 102% | [13] 107% | [14] 109% | [20] 92.6% | [15] 104% | [16] 105% | [17] 104% | [18] 101% | [19] 114%

O=C(Nc1ccc2cc3ccc(NC(=O)NC4CCCCC4)cc3nc2c1)NC1CCCCC1
inactive: [1] 97.3% | [2] 16.8% | [3] 106% | [4] 101% | [5] 15.7% | [6] 68.1% | [7] 45.6% | [8] 50.1% | [9] 99.8% | [10] 90.5% | [11] 111% | [12] 82.7% | [13] 58.6% | [14] 78.9% | [15] 83.7% | [16] 107% | [17] 87.8% | [18] 63% | [19] 79%

COc1cc(CCNc2nc3cc(N)cc(N)c3nc2-c2ccccc2)cc(OC)c1
inactive: [1] 85.7% | [7] 60.8% | [9] 88.9% | [11] 69.7% | [13] 39.9% | [14] 12.9%
active: [2] -71.2% | [3] -66.4% | [4] -22.6% | [5] -64.4% | [6] 7.74% | [8] -31.7% | [10] -32.8% | [12] 5.3% | [15] 4.03% | [17] -22.3% | [18] -79.7% | [19] -12.2%

Cc1cc2cc3cc(C)c(N)cc3[n+](C)c2cc1N
inactive: [1] 19.1% | [4] 20.2% | [5] 26.3% | [6] 14.2% | [8] 17.3% | [10] 18.7% | [11] 31.8% | [13] 38.3% | [14] 11.6% | [17] 33% | [19] 21.7%
active: [2] 9.81% | [3] 1.11% | [7] -4.54% | [9] 5.88% | [12] -16.8% | [20] 6% | [15] 8.84% | [18] -4.56%

NC(=O)CN1CCN(c2ccccc2Cl)CC1
inactive: [1] 108% | [2] 97.2% | [3] 104% | [4] 102% | [5] 112% | [6] 106% | [7] 97.9% | [8] 107% | [9] 107% | [10] 102% | [11] 107% | [12] 101% | [13] 119% | [14] 118% | [20] 111% | [15] 105% | [17] 113% | [18] 109% | [19] 110%

CCOC(=O)C1=C(C)NC(C)=C(C(=O)OCC)C1c1cc(Br)c(O)c(OC)c1
inactive: [1] 20.8% | [2] 25.5% | [3] 33.3% | [4] 53.7% | [6] 54.9% | [7] 16.2% | [8] 22.8% | [9] 59.1% | [11] 30.9% | [12] 71.4% | [14] 45.2% | [15] 32.6% | [16] 19.5% | [17] 48.8% | [18] 36.7% | [19] 47.5%
active: [5] -26.6% | [10] 3.03% | [13] 8.16%

Cc1[nH]c(C(=O)Nc2ccccc2OCc2cccc(C(=O)NCCN)c2)c(Cl)c1Cl
inactive: [1] 100% | [3] 58.4% | [4] 76.8% | [5] 65.2% | [6] 67.9% | [7] 87.8% | [8] 84.9% | [9] 104% | [10] 87.8% | [11] 86.3% | [12] 38.2% | [13] 86.2% | [14] 58.3% | [15] 79.7% | [16] 95.3% | [17] 92.6% | [19] 84.3%
active: [2] -47.5% | [18] -48.1%

O=C(CSc1nc2sc3c(c2c(=O)n1Cc1ccccc1)CCCC3)N1CCN(c2ccccc2)CC1
inactive: [1] 103% | [2] 99.4% | [3] 109% | [4] 101% | [5] 105% | [6] 93.9% | [7] 101% | [8] 103% | [9] 85.7% | [10] 97.2% | [12] 90.2% | [13] 79.4% | [14] 110% | [20] 90.8% | [15] 83.2% | [16] 98.5% | [17] 96% | [18] 97% | [19] 106%

O=C1CCC(NC(=S)Nc2ccccc2)N1 (configuration not stated)
inactive: [1] 112% | [2] 97.5% | [3] 99.6% | [4] 109% | [5] 117% | [6] 104% | [7] 110% | [8] 105% | [9] 104% | [10] 110% | [11] 113% | [12] 98.3% | [13] 113% | [14] 100% | [20] 104% | [15] 102% | [17] 99.9% | [18] 97.5% | [19] 108%

Cc1cc(Nc2cccc(C(F)(F)F)c2)n2c(nc3ccccc32)c1C#N
inactive: [1] 53.9% | [2] 22.1% | [3] 60.6% | [4] 54.2% | [5] 61.3% | [6] 51.3% | [7] 53.9% | [8] 40.9% | [9] 11.9% | [10] 54.4% | [11] 12.2% | [12] 13.2% | [13] 59.4% | [14] 40.7% | [20] 11.6% | [15] 21.8% | [17] 37.9% | [18] 59.6% | [19] 54.8%

CC(=O)N1c2ccccc2NC2=C(C(=O)N(C)C2(C)C)C1C (configuration not stated)
inactive: [1] 79% | [2] 16.6% | [3] 44.3% | [4] 63.3% | [5] 27.8% | [6] 43% | [7] 46% | [8] 20.1% | [9] 36.4% | [10] 21.5% | [12] 25.2% | [14] 39.9% | [20] 18.1% | [15] 36.4% | [16] 27.5% | [17] 32.3% | [18] 37.5% | [19] 56%
active: [13] -3.29%

c1ccc(-c2nn(-c3ccccc3)[n+](-c3cccc4ccccc34)n2)cc1
inactive: [1] 29.1% | [4] 31.5% | [5] 30.8% | [6] 26.4% | [7] 16.8% | [8] 25.6% | [9] 17.5% | [10] 27.6% | [11] 103% | [12] 12.1% | [13] 48.4% | [14] 24.9% | [18] 12.7% | [19] 41.2%
active: [2] 8.3% | [3] -38.7% | [15] 6.61% | [16] -30.2% | [17] -2.14%

CNC(=O)NCC1OC(n2cnc3c(NC(=O)Nc4ccccc4)ncnc32)C(O[Si](C)(C)C(C)(C)C)C1O[Si](C)(C)C(C)(C)C (configuration not stated)
active: [5] -37% | [12] -67.7% | [15] 7.78%
inactive: [1] 52.2% | [2] 34.5% | [3] 48.9% | [4] 37.7% | [6] 36% | [7] 45.1% | [8] 33.4% | [9] 42.8% | [10] 33% | [13] 45.8% | [14] 76.1% | [20] 17.2% | [16] 48.2% | [17] 41.9% | [18] 13.3%
